The test system of test [1] is Wnt5a (protein binding on small-molecule microarray). Kind of test: Wnt5a binders on small-molecule microarray, primary screen, biophysical, 635/667 nm fluorescence (AID 1142).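 Further: fluorescence read at 667 nm with signal to noise per printed feature.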 The conditions noted are these: 635 nm fluorescence, higher = more signal.
Test [2] is described as follows: cell viability in Huh7 cells, primary screen, cytotoxicity control for HCV replication inhibitor project, CellTiter-Glo luminescence, basal, 48 h (AID 1143).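 Further: Huh7 hepatoma cells carrying a hepatitis C replication reporter with no stimulus; test concentration not given here.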 As to conditions: Huh7 HCV replicon, higher = more signal, called active from +8 up or from −8 down. Background: Cellular ATP, detected with luciferase, serves as a proxy for viable cell number.
A short description of test [3]: CREB reporter modulators without forskolin, primary screen, cell-based, PC12, CRE-LacZ reporter, unstimulated (AID 1145). As to conditions: no forskolin, luminescence, 4.5 h, higher = more signal, called active from +8 up or from −8 down.
A short description of test [4]: CREB reporter modulators under forskolin, primary screen, cell-based, PC12, CRE-LacZ reporter, forskolin-stimulated (AID 1146).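 Further: PC12 cells with 6xCRE LacZ reporter stimulated by forskolin 10 µM; beta-galactosidase reporter signal reflecting CREB driven transcription.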 As to conditions: luminescence, 4.5 h, higher = more signal, called active from +8 up or from −8 down.
Test [5] addresses Streptavidin (Streptomyces avidinii) (UniProt P22629). Kind of test: streptavidin binders on small-molecule microarray, primary screen, artefact control for SMM compound annotation, biophysical, 635/667 nm fluorescence (AID 1147).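 Further: signal reflects streptavidin binding to arrayed compounds as a control protein.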 The conditions noted are these: streptavidin binding, higher = more signal.
Test [6] can be described thus: small-molecule binders of probe aInhba, primary screen, biochemical, small-molecule microarray, 635/667 nm fluorescence (AID 1148).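 Further: score merges 667nm spot fluorescence with signal-to-noise for antibody binding to printed compounds.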 The conditions noted are these: higher = more signal.
Test [7] has as its target Torsin-1A (Homo sapiens) (UniProt O14656). Nature of the test: torsin A binders from cell lysate, primary screen, small-molecule microarray, wild-type, 635/667 nm (AID 1149). As to conditions: COS7 hTOR1A-WT lysate, 635 nm fluorescence, higher = more signal.
Test [8] has the same target. Kind of test: small-molecule binders of mutant TOR1A in lysate, primary screen, cell lysate, small-molecule microarray, COS7 lysate, 635/667 nm fluorescence (AID 1150).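 Further: score pools 667 nm emission and signal to noise measuring lysate protein binding.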 As to conditions: COS7 hTOR1A mutant lysate, 635 nm fluorescence, higher = more signal.
The subject of test [9] is Sonic hedgehog protein (Shh). Nature of the test: small-molecule binders of Shh protein, primary screen, biochemical, small-molecule microarray, 635/667 nm fluorescence (AID 1151).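 Further: Shh protein binding to compounds spotted on small-molecule microarray slides; score combines spot fluorescence intensity with signal-to-noise across triplicate slides.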 As to conditions: small-molecule microarray binding, 635 nm fluorescence; higher = more signal.
A short description of test [10]: E. coli DRC41 culture turbidity changes, primary screen, E. coli filamentation inducer project, strain DRC41, OD650, 48 h (AID 1152).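 Further: E. coli MC1000 strain DRC41 lacking acrAB efflux pump and sulA.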 The conditions noted are these: E. coli DRC41 (acrAB sulA), higher = more signal, called active from +8 up or from −8 down.
A short description of test [11]: small-molecule binders of probe aLefty1, primary screen, biochemical, small-molecule microarray, 635/667 nm fluorescence (AID 1153).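 Further: score merges spot fluorescence with signal-to-noise ratio from the scanned slide images.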 As to conditions: higher = more signal.
The nature of test [12]: PSAC antagonists in infected red cells, primary screen, cell-based, P. falciparum Indochina, OD700, 1 h (AID 1154). The conditions noted are these: P. falciparum Indochina infected RBC osmotic lysis, higher = more signal, called active from +8 up or from −8 down.
Test [13] in a line: PSAC antagonists in infected red cells, primary screen, cell-based, P. falciparum Indochina, OD700, 2 h (AID 1155).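 Further: lysis reports solute entry through the parasite surface anion channel PSAC; channel blockers reduce lysis of infected cells.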 The conditions noted are these: P. falciparum Indochina infected erythrocytes, osmotic lysis OD700; higher = more signal, called active from +8 up or from −8 down.
The nature of test [14]: osmotic lysis modulators in infected erythrocytes, primary screen, PSAC antagonist project, cell-based, P. falciparum Indochina, OD700, 3 h (AID 1156). As to conditions: higher = more signal, called active from +8 up or from −8 down.
Test [15] in a line: PSAC antagonists in infected red cells, primary screen, cell-based, P. falciparum Indochina, OD700, 18 h (AID 1157). The conditions noted are these: P. falciparum Indochina infected erythrocytes, osmotic lysis OD700, 18 h; higher = more signal, called active from +8 up or from −8 down.
Test [16] is described as follows: modulators of S6 phosphorylation in cells, primary screen, cell-based, A549, cytoblot, luminescence, serum-stimulated (AID 1158).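 Further: serum-stimulated A549 lung adenocarcinoma cells; signal is phosphorylated S6 detected by cytoblot immunostaining with HRP secondary.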 The conditions noted are these: A549 phospho-S6 cytoblot, 5 h, higher = more signal.
Test [17] has as its target NADPH oxidase 2 (Homo sapiens) (UniProt P04839). Kind of test: NOX2-dependent H2O2 signal modulators, primary screen, NOX inhibitor project, cell-based, HEK293-NOX2, PMA-stimulated, Amplex Red fluorescence (AID 1159). Further: test concentration not given here. The conditions noted are these: 45 min, higher = more signal, called active from +8 up or from −8 down.
In test [18] the target is NADPH oxidase 4 (Homo sapiens) (UniProt Q9NPH5). Kind of test: NOX4-dependent H2O2 signal modulators, primary screen, NOX inhibitor project, cell-based, HEK293-NOX4, tetracycline-induced, Amplex Red fluorescence (AID 1160). The conditions noted are these: 45 min, higher = more signal, called active from +8 up or from −8 down.
Sequence of NADPH oxidase 4 (Homo sapiens) (Q9NPH5 whole entry, looked up): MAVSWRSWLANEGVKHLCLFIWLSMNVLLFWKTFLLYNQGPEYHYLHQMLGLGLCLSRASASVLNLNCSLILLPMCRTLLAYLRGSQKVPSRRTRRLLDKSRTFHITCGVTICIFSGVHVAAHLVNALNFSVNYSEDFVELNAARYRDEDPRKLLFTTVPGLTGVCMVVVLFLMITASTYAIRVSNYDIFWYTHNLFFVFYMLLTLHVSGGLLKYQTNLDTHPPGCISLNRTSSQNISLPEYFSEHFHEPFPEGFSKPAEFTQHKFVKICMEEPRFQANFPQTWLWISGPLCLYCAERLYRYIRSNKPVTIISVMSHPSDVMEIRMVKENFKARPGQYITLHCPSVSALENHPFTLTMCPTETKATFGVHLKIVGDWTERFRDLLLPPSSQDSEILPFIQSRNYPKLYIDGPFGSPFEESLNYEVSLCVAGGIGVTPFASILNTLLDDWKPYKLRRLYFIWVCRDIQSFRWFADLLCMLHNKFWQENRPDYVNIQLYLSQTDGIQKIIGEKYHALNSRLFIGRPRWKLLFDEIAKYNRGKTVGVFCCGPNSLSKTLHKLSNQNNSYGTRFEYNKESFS
In test [19] the target is NADPH oxidase 5 (Homo sapiens) (UniProt Q96PH1). Nature of the test: NOX5-dependent H2O2 signal modulators, primary screen, NOX inhibitor project, cell-based, HEK293-NOX5, Amplex Red fluorescence (AID 1161). The conditions noted are these: HEK293-NOX5, ionomycin, 45 min, higher = more signal.
Sequence of NADPH oxidase 5 (Homo sapiens) (Q96PH1 whole entry, looked up): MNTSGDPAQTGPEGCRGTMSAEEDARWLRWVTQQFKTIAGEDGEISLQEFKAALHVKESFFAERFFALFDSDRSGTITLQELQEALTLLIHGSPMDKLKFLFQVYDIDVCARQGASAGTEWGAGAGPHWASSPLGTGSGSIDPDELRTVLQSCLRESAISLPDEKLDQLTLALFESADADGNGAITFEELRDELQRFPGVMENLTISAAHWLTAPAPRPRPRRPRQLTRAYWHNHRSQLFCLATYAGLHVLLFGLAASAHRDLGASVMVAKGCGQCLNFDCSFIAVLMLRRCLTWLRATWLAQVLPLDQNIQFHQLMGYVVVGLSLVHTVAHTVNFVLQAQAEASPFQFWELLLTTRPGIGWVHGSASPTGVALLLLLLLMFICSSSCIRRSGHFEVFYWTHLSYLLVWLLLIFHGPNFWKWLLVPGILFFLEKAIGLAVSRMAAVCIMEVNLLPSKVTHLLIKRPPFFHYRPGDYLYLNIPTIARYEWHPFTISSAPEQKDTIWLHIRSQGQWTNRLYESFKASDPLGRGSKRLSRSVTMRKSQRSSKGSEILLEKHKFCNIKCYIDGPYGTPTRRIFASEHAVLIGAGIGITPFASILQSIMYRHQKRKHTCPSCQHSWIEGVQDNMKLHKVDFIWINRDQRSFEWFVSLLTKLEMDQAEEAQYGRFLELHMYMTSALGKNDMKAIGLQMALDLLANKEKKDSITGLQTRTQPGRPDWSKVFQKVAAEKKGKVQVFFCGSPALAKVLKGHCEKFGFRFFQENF
Test [20] in a line: A549 cell viability effects, profiling panel, calcein-AM fluorescence, 48 h, basal (AID 1162). Further: test concentration not given here. As to conditions: higher = more signal.

The source made the active and inactive calls.

Sequence of NADPH oxidase 2 (Homo sapiens) (P04839 whole entry, looked up): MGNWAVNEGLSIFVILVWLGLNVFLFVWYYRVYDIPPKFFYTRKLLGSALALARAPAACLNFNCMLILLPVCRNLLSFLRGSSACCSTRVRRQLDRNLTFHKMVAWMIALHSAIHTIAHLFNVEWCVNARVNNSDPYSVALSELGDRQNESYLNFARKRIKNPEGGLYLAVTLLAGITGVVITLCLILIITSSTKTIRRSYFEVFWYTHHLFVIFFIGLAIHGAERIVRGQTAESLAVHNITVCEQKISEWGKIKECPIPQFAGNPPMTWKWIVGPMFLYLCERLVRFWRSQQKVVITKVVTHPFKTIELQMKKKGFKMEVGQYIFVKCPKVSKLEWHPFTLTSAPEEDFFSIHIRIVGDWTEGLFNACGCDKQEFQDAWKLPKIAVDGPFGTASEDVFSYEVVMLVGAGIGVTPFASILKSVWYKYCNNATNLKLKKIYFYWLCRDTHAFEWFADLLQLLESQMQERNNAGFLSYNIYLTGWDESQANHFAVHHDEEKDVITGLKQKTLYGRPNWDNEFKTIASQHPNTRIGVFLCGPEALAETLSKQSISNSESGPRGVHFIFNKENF
Sequence of Torsin-1A (Homo sapiens) (O14656 whole entry, looked up): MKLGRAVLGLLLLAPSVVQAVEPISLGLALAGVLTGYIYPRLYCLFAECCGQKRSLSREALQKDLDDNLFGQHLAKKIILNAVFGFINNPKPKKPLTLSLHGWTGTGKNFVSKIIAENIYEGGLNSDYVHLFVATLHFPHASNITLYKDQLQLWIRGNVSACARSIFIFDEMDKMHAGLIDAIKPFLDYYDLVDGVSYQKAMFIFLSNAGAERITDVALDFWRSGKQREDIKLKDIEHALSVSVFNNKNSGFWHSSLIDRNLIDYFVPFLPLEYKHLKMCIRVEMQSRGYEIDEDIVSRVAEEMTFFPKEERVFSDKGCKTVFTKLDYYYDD
Sequence of Streptavidin (Streptomyces avidinii) (P22629 whole entry, looked up): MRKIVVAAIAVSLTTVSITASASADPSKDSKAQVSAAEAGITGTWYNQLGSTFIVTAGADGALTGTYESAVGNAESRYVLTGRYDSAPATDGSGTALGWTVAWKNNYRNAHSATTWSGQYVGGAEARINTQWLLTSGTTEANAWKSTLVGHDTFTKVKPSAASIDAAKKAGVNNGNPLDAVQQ

On to `COc1ccc([Si](C)(C)[C@@H]2[C@@H](CCn3cc(CCO)nn3)O[C@]3(C(=O)N(Cc4ccc(N5C(=O)c6cccc7cccc5c67)cc4)c4ccccc43)[C@H]2C)cc1`, for which the composite z-score in test [1] was 0.0378; in [5], 0.256; in test [6] it was -0.0529; with Torsin-1A (Homo sapiens) [7], 0.815; with Torsin-1A (Homo sapiens) [8], 0.609; in test [9], 0.907. The compound further displayed a composite z-score in test [11] of 0.457. Besides, the z-score was -7.93 (inactive) in test [2]; 0.353 (inactive) in [3]; -1.65 (inactive) in test [4]; 1.93 (inactive) in [10]; 6 (inactive) in test [12]; 0.758 (inactive) in test [13]. The z-score in [14] is -1.06 (inactive); in test [15] it was -1.22 (inactive); in [16] it was 2.29; in test [17] it was 2.23 (inactive); in test [18], 1.62 (inactive); in [19], 1.42. The z-score in [20] was -1.32.
Turning to `C=CCNC(=O)[C@@H]1[C@H]2C(=O)O[C@H](c3ccccc3)[C@H](c3ccccc3)N2[C@H](c2ccc(O)cc2)[C@@]12C(=O)N(C(=O)OCCOC)c1ccc(C#Cc3ccc(OC)cc3)cc12`, the composite z-score is 0.334 in test [1]; 0.256 in [5]; 0.0627 in [6]; 0.808 in the test with Torsin-1A (Homo sapiens) [7]; 0.54 in the test with Torsin-1A (Homo sapiens) [8]; 1.06 in test [9]. This compound also came in with a composite z-score in test [11] of -0.0222. The z-score was -2.94 (inactive) in test [2]; -0.203 (inactive) in [3]; 0.417 (inactive) in test [4]; 1.58 (inactive) in test [10]; 2.52 (inactive) in [12]; 1.19 (inactive) in test [13]. Moreover, the z-score is -0.264 (inactive) in test [14]; 0.804 (inactive) in [15]; -0.0456 in [16]; 0.957 (inactive) in [17]; -0.276 (inactive) in test [18]; 1.9 in [19]. Moreover, the z-score in test [20] was -0.413.
For `COCCCNC(=O)[C@@]1(C)c2ccccc2C(=O)N(Cc2cc(F)cc(C(F)(F)F)c2)[C@H]1c1ccc(CO)cc1`, the composite z-score is -0.0509 in [1]; -0.624 in [5]; -0.38 in test [6]; 0.891 with Torsin-1A (Homo sapiens) [7]; -0.439 in the test with Torsin-1A (Homo sapiens) [8]; -1.16 in [9]. For the same compound, the composite z-score in test [11] is -0.279. In addition, the z-score in [2] was -0.914 (inactive); in test [3], -0.0512 (inactive); in test [4] it was -0.883 (inactive); in test [10] it was 1.7 (inactive); in test [12], 1.13 (inactive); in [13] it was 0.459 (inactive). The z-score is 0.0539 (inactive) in [14]; 0.0567 (inactive) in [15]; 0.0396 in test [16]; 0.184 (inactive) in test [17]; -1.4 (inactive) in test [18]; 0.42 in test [19]. The z-score in test [20] was -0.0292.
Regarding `CC(C)C(=C=CC[C@@H](O)c1ccc(CO)o1)CCO`, the composite z-score is 0.502 in test [1]; -0.294 in [5]; -0.0986 in test [6]; 1.65 with Torsin-1A (Homo sapiens) [7]; 0.289 with Torsin-1A (Homo sapiens) [8]; 1.48 in test [9]. Further, the composite z-score in test [11] is -0.147. The z-score in [2] is -0.105 (inactive); in [3] it was 0.681 (inactive); in test [4] it was -1.82 (inactive); in [10] it was 1.38 (inactive); in [12] it was 1.95 (inactive); in test [13] it was 0.236 (inactive). In addition, the z-score was 0.311 (inactive) in [14]; 0.0124 (inactive) in test [15]; -0.109 in test [16]; 1.62 (inactive) in test [17]; 1.64 (inactive) in test [18]; 1.49 in [19]. Further, the z-score in test [20] is 2.76.
Turning to `O=C(O)[C@H]1C[C@H]2C(=O)NCC(=O)N2[C@H]1c1cccc(OCCO)c1`, the composite z-score in test [1] worked out at 0.0144; in test [5], 0.42; in test [6] it was 0.263; with Torsin-1A (Homo sapiens) [7], 0.836; with Torsin-1A (Homo sapiens) [8], 0.654; in test [9], 0.821. Moreover, the composite z-score in [11] was found to be 1.24. The z-score is -0.812 (inactive) in test [2]; 0.285 (inactive) in [3]; -0.736 (inactive) in test [4]; 2.08 (inactive) in test [10]; 9.23 (active) in [12]; 1.29 (inactive) in test [13]. The z-score in test [14] was -1.73 (inactive); in test [15], 0.818 (inactive); in test [16], 0.617; in test [17], 1.81 (inactive); in test [18], 1.52 (inactive); in test [19], 1.61. In test [20], the z-score was -0.24.
